Data as given in PubChem BioAssay (Tox21).
Inconclusive results are not listed. Calls of active or inactive are those of the source. Unless noted, the call rests on the fitted dose curve.

What was measured:
[1] = Nuclear factor erythroid 2-related factor 2/antioxidant responsive element (Nrf2/ARE) small molecule agonists: qHTS cell viability counter screen in human keratinocytes (AID 1919968; active means well fitted curve in the direction sought with a large enough effect in the repeat runs; an effect the other way counts as inactive or inconclusive; further: nearly all actives have a fitted effect of over 55% in size; further: potency means the concentration at half of the fitted maximal effect)
In short: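 Parallel cytotoxicity read: KeratinoSens HaCaT cells, compound treatment 23 h, viability by CellTiter-Fluor fluorescence 1 h post-reagent.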

[2] = Nuclear factor erythroid 2-related factor 2/antioxidant responsive element (Nrf2/ARE) small molecule agonists: luciferase reporter gene qHTS assay in human keratinocytes (AID 1919969); further: nearly all actives have a fitted effect of over 35% in size; further: potency means the concentration at half of the fitted maximal effect
[3] = molecular target: Gonadotropin-releasing hormone receptor (Homo sapiens) (UniProt P30968); test: Human gonadotropin-releasing hormone receptor (GnRHR) small molecule agonists, calcium flux assay in GnRHR-HEK293 cells (AID 1920063); further: nearly all actives have a fitted effect of over 35% in size
In short: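 Calcium flux, agonist mode, human GnRHR stably integrated in HEK293; dye 1 h at 37 C before compound; Ex/Em=480/540 kinetic read, 3 min; 15 concentrations, triplicate.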

[4] = molecular target: KiSS-1 receptor (Homo sapiens) (UniProt Q969F8); test: Human kisspeptin (KISS1R) small molecule agonists, calcium flux assay in KISS1R-HEK293 cells (AID 1920064; active means well fitted curve in the direction sought with a large enough effect in the repeat runs; an effect the other way counts as inactive or inconclusive)
In short: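 Triplicate 15-concentration series were applied to dye-loaded human KISS1R HEK293 cells, and agonist-evoked calcium fluorescence was captured for 3 min.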

[5] = G protein-coupled receptor (GPCR) small molecule agonists, calcium flux assay: HEK293 wild type cell line counter screen (AID 1920065)
In short: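 Non-specific calcium responders were flagged by adding DMSO-dissolved compounds to dye-loaded cells and reading 480/540 nm fluorescence each second for 3 min; ATP served as positive control.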

[6] = p53 small molecule agonists, cell-based qHTS assay with human liver microsomes (AID 1963577)
In short: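 p53RE-bla reporter cells were pre-incubated 5 h at 37 C, then treated with compounds plus human liver microsomes (0.5 mg/mL final) and NADPH (0.5 mg/mL final) for 16 h at 37 C. Beta-lactamase activity was read by LiveBLAzer fluorescence after 2 h at room temperature.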

[7] = p53 small molecule agonists, cell-based qHTS assay with rat liver microsomes (AID 1963578)
In short: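 p53RE-bla cells were exposed to compounds together with rat liver microsomes (0.5 mg/mL final) and NADPH (0.5 mg/mL final) for 16 h at 37 C, then read by LiveBLAzer beta-lactamase fluorescence after 2 h at room temperature.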

[8] = p53 small molecule agonists, cell-based qHTS assay with human liver microsomes: qHTS cell viability counter screen (AID 1963579); further: nearly all actives have a fitted effect of over 45% in size
In short: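 p53RE-bla cells (4,000/well) were pre-incubated 5 h at 37 C, then given compounds in DMSO plus human liver microsomes (0.5 mg/mL final) and NADPH (0.5 mg/mL final) for 16 h at 37 C. Viability was read by CellTiter-Glo luminescence.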

[9] = p53 small molecule agonists, cell-based qHTS assay with rat liver microsomes: qHTS cell viability counter screen (AID 1963580); further: nearly all actives have a fitted effect of over 45% in size
In short: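 Cytotoxicity counter screen: intracellular ATP read by CellTiter-Glo luminescence in the p53 reporter wells. HCT-116 p53RE-bla cells were treated for 16 h at 37 C alongside rat liver microsomes and NADPH, each 0.5 mg/mL final.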

[10] = p53 small molecule agonists, cell-based qHTS assay: qHTS cell viability counter screen (AID 1963581); further: nearly all actives have a fitted effect of over 45% in size
In short: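 Multiplexed with the reporter read, a CellTiter-Glo step (30 min, room temperature) gauges ATP-based viability of HCT-116 p53RE-bla cells after 16 h compound incubation at 37 C.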

[11] = p53 small molecule agonists, cell-based qHTS assay (AID 1963582; active means well fitted activation curve with a large enough effect in the signal ratio in the repeat runs, not every such curve was filed as active; the % refers to the signal ratio; further: potency means the concentration at half of the fitted maximal effect)
In short: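 Beta-lactamase reporter cells (p53RE-bla) treated with compounds for 16 h at 37 C; FRET substrate, 2 h, room temperature; fluorescence intensity.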

[12] = molecular target: 5-hydroxytryptamine receptor 2A (Homo sapiens) (UniProt P28223); test: 5-hydroxytryptamine receptor 2A (HTR2A) small molecule antagonists, cell-based qHTS assay (AID 1963586); further: nearly all actives have a fitted effect of over 45% in size; further: potency means the concentration at half of the fitted maximal effect
In short: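 CHO cells stably expressing human HTR2A were plated for 18 h at 37 C, then loaded with calcium dye for 1 h. Compounds were preincubated 5 min at room temperature before DOI (4 nM solution) was added. Kinetic fluorescence was read for 3 min.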

[13] = molecular target: 5-hydroxytryptamine receptor 2A (Homo sapiens) (UniProt P28223); test: 5-hydroxytryptamine receptor 2A (HTR2A) small molecule agonists, cell-based qHTS assay (AID 1963587); further: nearly all actives have a fitted effect of over 30% in size
In short: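 Kinetic calcium-flux fluorescence (2 min, 1 sec intervals) after compound addition in agonist mode. HTR2A-CHO cells were cultured 18 h, then dye-loaded 1 h at 37 C.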

[14] = molecular target: Muscarinic acetylcholine receptor M1 (Homo sapiens) (UniProt P11229); test: Cholinergic receptor muscarinic 1 (CHRM1) small molecule agonists, cell-based qHTS assay (AID 1963589); further: nearly all actives have a fitted effect of over 35% in size
In short: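 qHTS, 15-point titration, 3 independent runs: compounds pin-transferred onto dye-loaded CHRM1-CHO cells (human M1), calcium fluorescence followed every second to detect agonism.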

[15] = cAMP Responsive Elements (CRE) small molecule agonists, cell-based qHTS assay (AID 1963590)
In short: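 Quantitative HTS for CRE agonists: HEK 293T CRE-bla cells, overnight plating, 3 h compound incubation at 37 C/5% CO2, then 2 h room-temperature LiveBLAzer B/G FRET substrate loading.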

[16] = molecular target: Beta-2 adrenergic receptor (Homo sapiens) (UniProt P07550); test: Adrenergic beta2 receptor (ADRB2) small molecule antagonists, cell-based qHTS assay (AID 1963592); further: nearly all actives have a fitted effect of over 50% in size; further: potency means the concentration at half of the fitted maximal effect
In short: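 Assay format: CHO-ADRB2 cells, 18-20hr seeding at 37C/5% CO2, then compound plus 1nM isoproterenol agonist mix for 0.5hr RT. Homogeneous time-resolved fluorescence cAMP detection after 1hr, expressed as 665/615 nm ratio.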

[17] = molecular target: D(2) dopamine receptor (Homo sapiens) (UniProt P14416); test: Dopamine D2 receptor (DRD2) small molecule agonists, cell-based qHTS assay (AID 1963594); further: nearly all actives have a fitted effect of over 35% in size
In short: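 cAMP accumulation in DRD2-HEK293 cells measured by HTRF after 1 h detection; compounds added 10 min before NKH477 (200nM […]) forskolin-analogue stimulation, 30 min at room temperature, with Ro20-1724 present at 0.1 mM final.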

[18] = molecular target: D(2) dopamine receptor (Homo sapiens) (UniProt P14416); test: Dopamine D2 receptor (DRD2) small molecule antagonists, cell-based qHTS assay (AID 1963595; active means well fitted inhibition curve with a large enough effect in the signal ratio in the repeat runs, with a control signal flat; the % refers to the signal ratio)
In short: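 HEK293 cells stably expressing DRD2, preincubated with 0.1 mM Ro20-1724 and compounds 10 min, were stimulated with 200 nM NKH477 plus 12 nM quinpirole for 30 min at room temperature; cAMP measured by HTRF (665/620 nm).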

[19] = cAMP Responsive Elements (CRE) small molecule antagonists, cell-based qHTS assay (AID 1963591; active means well fitted inhibition curve with a large enough effect in the signal ratio in the repeat runs, not every such curve was filed as active; the % refers to the signal ratio)
In short: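 Fluorescence intensity from cleaved LiveBLAzer B/G substrate (2 h, room temperature) quantified CRE-bla activity in HEK 293T cells exposed 3 h to compound with 0.25 uM final NKH477.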

[20] = molecular target: Muscarinic acetylcholine receptor M1 (Homo sapiens) (UniProt P11229); test: Cholinergic receptor muscarinic 1 (CHRM1) small molecule antagonists, cell-based qHTS assay (AID 1963588); further: nearly all actives have a fitted effect of over 40% in size
In short: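 Compounds were tested at 15 concentrations in three independent runs. Dye-loaded CHRM1-CHO cells were exposed 5 min at room temperature before stimulation by acetylcholine added at 50nM. Intracellular calcium was read kinetically on FDSS for 3 min.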

Measured: Potency

Chain of Gonadotropin-releasing hormone receptor (Homo sapiens) (P30968 whole entry, looked up): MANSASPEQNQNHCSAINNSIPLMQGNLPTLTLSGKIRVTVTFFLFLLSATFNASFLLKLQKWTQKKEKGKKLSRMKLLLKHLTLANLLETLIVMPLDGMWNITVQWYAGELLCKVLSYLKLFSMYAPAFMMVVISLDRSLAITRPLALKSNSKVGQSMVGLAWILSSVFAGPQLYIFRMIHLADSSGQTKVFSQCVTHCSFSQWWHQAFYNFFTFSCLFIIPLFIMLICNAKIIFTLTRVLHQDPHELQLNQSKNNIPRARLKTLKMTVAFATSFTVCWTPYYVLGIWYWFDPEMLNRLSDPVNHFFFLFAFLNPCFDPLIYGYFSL
Chain of Muscarinic acetylcholine receptor M1 (Homo sapiens) (P11229 whole entry, looked up): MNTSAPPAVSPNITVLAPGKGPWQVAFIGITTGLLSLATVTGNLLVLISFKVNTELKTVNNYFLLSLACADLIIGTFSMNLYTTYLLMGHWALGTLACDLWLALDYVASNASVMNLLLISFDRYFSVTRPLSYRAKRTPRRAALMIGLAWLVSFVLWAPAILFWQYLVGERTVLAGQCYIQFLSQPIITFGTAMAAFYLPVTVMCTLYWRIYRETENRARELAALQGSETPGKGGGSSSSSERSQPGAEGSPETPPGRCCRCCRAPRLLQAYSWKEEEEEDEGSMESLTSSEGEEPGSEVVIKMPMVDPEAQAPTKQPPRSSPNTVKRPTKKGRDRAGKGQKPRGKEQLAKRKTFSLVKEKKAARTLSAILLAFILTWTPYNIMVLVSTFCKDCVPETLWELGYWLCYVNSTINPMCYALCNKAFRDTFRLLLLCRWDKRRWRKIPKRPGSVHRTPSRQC
Chain of KiSS-1 receptor (Homo sapiens) (Q969F8 whole entry, looked up): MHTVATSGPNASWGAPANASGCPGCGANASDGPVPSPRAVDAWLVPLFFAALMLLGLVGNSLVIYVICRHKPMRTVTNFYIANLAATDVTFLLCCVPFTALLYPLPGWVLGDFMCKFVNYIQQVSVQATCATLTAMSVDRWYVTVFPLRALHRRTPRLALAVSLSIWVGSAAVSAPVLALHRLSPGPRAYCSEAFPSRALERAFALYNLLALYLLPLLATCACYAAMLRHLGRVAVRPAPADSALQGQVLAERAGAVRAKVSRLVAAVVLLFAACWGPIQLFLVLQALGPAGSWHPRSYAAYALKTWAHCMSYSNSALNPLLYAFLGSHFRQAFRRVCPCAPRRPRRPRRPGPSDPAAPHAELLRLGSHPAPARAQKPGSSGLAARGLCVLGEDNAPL
Chain of 5-hydroxytryptamine receptor 2A (Homo sapiens) (P28223 whole entry, looked up): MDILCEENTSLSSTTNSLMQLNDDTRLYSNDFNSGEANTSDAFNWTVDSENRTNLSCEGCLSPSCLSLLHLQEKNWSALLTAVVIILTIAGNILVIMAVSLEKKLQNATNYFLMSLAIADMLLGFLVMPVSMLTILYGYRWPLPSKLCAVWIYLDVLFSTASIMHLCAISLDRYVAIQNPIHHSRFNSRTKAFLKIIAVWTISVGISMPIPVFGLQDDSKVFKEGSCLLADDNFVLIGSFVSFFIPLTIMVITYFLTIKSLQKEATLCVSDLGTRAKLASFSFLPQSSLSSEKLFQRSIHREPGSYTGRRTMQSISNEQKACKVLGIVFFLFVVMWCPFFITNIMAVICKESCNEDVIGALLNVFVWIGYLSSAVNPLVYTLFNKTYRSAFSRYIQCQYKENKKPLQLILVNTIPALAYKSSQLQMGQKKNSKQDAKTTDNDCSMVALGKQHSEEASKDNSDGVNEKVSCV
Chain of Beta-2 adrenergic receptor (Homo sapiens) (P07550 whole entry, looked up): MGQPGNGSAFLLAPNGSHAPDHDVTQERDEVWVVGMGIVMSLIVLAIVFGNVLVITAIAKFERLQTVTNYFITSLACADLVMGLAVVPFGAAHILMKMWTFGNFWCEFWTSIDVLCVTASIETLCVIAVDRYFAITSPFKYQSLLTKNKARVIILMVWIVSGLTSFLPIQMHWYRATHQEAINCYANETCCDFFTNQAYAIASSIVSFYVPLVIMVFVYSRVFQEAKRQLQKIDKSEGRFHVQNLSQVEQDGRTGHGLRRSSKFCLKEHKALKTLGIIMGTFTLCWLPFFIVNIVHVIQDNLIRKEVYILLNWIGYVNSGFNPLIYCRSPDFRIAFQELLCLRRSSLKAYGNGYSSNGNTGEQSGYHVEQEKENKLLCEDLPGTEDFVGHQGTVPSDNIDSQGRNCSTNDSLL
Chain of D(2) dopamine receptor (Homo sapiens) (P14416 whole entry, looked up): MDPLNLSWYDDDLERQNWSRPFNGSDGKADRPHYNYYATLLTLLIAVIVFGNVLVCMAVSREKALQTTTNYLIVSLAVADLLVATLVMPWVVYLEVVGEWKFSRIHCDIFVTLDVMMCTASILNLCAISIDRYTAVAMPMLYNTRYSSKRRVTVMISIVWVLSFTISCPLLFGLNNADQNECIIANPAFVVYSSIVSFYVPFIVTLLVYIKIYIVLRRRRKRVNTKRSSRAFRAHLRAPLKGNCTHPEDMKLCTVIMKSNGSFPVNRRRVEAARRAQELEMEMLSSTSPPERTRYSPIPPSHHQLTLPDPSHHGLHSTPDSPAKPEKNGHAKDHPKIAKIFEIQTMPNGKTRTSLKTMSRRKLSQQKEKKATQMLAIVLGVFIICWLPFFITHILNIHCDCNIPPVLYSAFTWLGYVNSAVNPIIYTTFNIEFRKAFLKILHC

N#C/C(=C1\SCC(c2ccccc2Cl)S1)n1ccnc1 (stereo not given)
not listed: [19] | [20]
inactive: all other assays above

CC(C)C[C@@H]1[C@H](c2ccccc2)OC(=O)N1CCCN1CCCCCC1
active: [12] 2.59 µM
not listed: [15] | [16] | [20]
inactive: all other assays above

CCC(C)(CCCC(C)C)OC(C)=O (stereo not given)
not listed: [20]
inactive: all other assays above

CCC(C(=O)OCCN(CC)CC)c1ccccc1 (stereo not given)
not listed: [20]
inactive: all other assays above

CCCCCCC
not listed: [20]
inactive: all other assays above

CC(C)=CC(=O)O
not listed: [19] | [20]
inactive: all other assays above

O=C(OCCCCCCOC(=O)c1ccccc1)c1ccccc1
active: [2] 68.6 µM
not listed: [20]
inactive: all other assays above

CC[N+](CC)(CCNC(=O)C(=O)NCC[N+](CC)(CC)Cc1ccccc1Cl)Cc1ccccc1Cl
not listed: [14] | [20]
inactive: all other assays above

COc1c(Br)cc(Br)c(C)c1Br
not listed: [17] | [20]
inactive: all other assays above

COc1cc2c(cc1OC)CN(C(=O)[C@H](C)N[C@@H](CCc1ccccc1)C(=O)O)[C@H](C(=O)O)C2
not listed: [13]
inactive: all other assays above

C[C@@H]1CN(CCCn2c3ccccc3c3ccccc32)C[C@H](C)N1
active: [1] 26.6 µM
not listed: [13] | [15] | [16] | [17] | [19]
inactive: all other assays above

COC(=O)c1cc(C(=O)OC)cc(S(=O)(=O)O)c1
not listed: [13] | [17]
inactive: all other assays above

FC1(F)C(F)(F)C(F)(F)C2(F)C(F)(C1(F)F)C(F)(F)C(F)(F)C1(F)C(F)(F)C(F)(F)C(F)(F)C(F)(F)C12F (stereo not given)
not listed: [13]
inactive: all other assays above

CC1CCCCC1
not listed: [13]
inactive: all other assays above

CC(=O)C1CCCCC1=O (stereo not given)
not listed: [13] | [15] | [16]
inactive: all other assays above

CC(C)(C)CC(=O)OCC(=O)[C@@]1(O)CC[C@H]2[C@@H]3CCC4=CC(=O)C=C[C@]4(C)[C@H]3[C@@H](O)C[C@@]21C
not listed: [12] | [17] | [18]
inactive: all other assays above

OCCN(CCO)c1cccc(Cl)c1
not listed: [13]
inactive: all other assays above

O=C(Nc1ccccc1)Nc1ccccc1
active: [16] 68.9 µM
not listed: [13] | [19] | [20]
inactive: all other assays above

CCC(O)C(C)(C)C (stereo not given)
not listed: [13]
inactive: all other assays above

CC(N)C(=O)OC(C)(C)Cc1ccc(Cl)cc1 (stereo not given)
not listed: [13] | [17]
inactive: all other assays above

CC(CN1CC(=O)NC(=O)C1)N1CC(=O)NC(=O)C1 (stereo not given)
active: [11] 19.9 µM
not listed: [12] | [18]
inactive: all other assays above

CCCCN(C)C
not listed: [14] | [16] | [20]
inactive: all other assays above

CCCC(=O)OCOC(=O)C1=C(C)NC(C)=C(C(=O)OC)C1c1cccc(Cl)c1Cl (stereo not given)
not listed: [13] | [14] | [17]
inactive: all other assays above

COc1ccc2[nH]c(S(=O)Cc3ncc(C)c(OC)c3C)nc2n1 (stereo not given)
active: [2] 21.1 µM
not listed: [13] | [15] | [20]
inactive: all other assays above

Cc1ccc2c(c1)C(=O)c1ccccc1C2=O
active: [2] 2.72 µM
not listed: [13] | [15] | [19]
inactive: all other assays above

CCC(C=O)CC
not listed: [13] | [17]
inactive: all other assays above

CC(C)NCC(O)c1ccc2ccccc2c1 (stereo not given)
not listed: [13] | [16] | [17]
inactive: all other assays above

CC(=O)SC[C@@H](Cc1ccccc1)C(=O)NCC(=O)OCc1ccccc1
not listed: [14] | [19] | [20]
inactive: all other assays above
